# PINK1 expr mod = changes PINK1 expression; PINK1 immunofluorescence, high-content cytometry, 24 h; Potency, µM (series often up to 76.6 µM), without a hit: top-dose activation (PINK1 increase), usual class: activators; 410,000 tested, 0.2% active; active = well fitted activation curve with a large enough effect; inconclusive = small, poorly fitted or top-dose-only effect; cell line not stated here; note: % of control where 0% means no effect; nearly all actives have a fitted effect of over 65% in size
#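 Decision-based qHTS: stable cells, 24 h exposure to five compound concentrations, CCCP as control. Fixed cells stained for PINK1 plus nuclear, mitochondrial and cell markers, cytometer read.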
# Epigenetic derep = epigenetic control regulation, reporter derepression | 280,000 tested, 0.2% active | Potency, µM (highest dose often 53.9 µM), for inactives: at the top dose GFP activation, usual class: activators | murine LDR cells, GFP reporter derepression, 30 h; note: % of control where 0% means no effect; nearly all actives have a fitted effect of over 60% in size
#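 In this reporter-derepression format, murine cells bearing a silenced integrated CMV-GFP locus incubate with test compound (30 h, 37 C), then are washed and imaged; fluorescent objects of 20–120 um count as induced cells.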
# Vif-APOBEC3G blk = Vif-A3G binding inhibition; Potency, µM (highest dose often 46.1 µM), for the others: at the highest dose activity, negative = active, usual class: inhibitors; HeLa A3G-eYFP + Vif (tagged APOBEC3G with the HIV-1 protein that degrades it), YFP fluorescence, overnight; Q9HC16; 410,000 tested, 0.076% active; note: % is set by controls: 0 for no effect and ±100 for the full control effect; nearly all actives have a fitted effect of over 60% in size
#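 HeLa cells stably expressing Vif and C-terminally eYFP-tagged A3G, seeded overnight at 37 deg C, then exposed to compound by pintool overnight at 37 deg C. Rise in yellow fluorescence (Ex 488/Em 500-530, Acumen) marks blocked Vif-driven A3G degradation.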
# Vif-APOBEC3F blk = blocks the Vif interaction with APOBEC3F; HeLa A3F-eYFP + Vif (tagged APOBEC3F with the HIV-1 protein that degrades it), YFP fluorescence increase; Potency, µM (doses to about 46.1 µM), inactives show at the highest dose activity, negative = active; 390,000 tested, 0.2% active; note: % of control where 0% means no effect; nearly all actives have a fitted effect of over 65% in size
#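 Fluorescence increase (Ex 488/Em 500-530) after overnight compound treatment at 37 deg C flags inhibition of Vif-driven A3F-eYFP loss in stable HeLa A3F-eYFP/Vif cells seeded overnight beforehand.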
# GLS inh = inhibitors of human glutaminase (GLS). Potency, µM (highest dose often 45.5 µM), inactives show at the top dose activity change, negative = inhibition, actives largely listed as inhibitors. 410,000 tested, 0.21% active. AID 624170. O94925. GLS enzymatic activity, qHTS titration; note: % is set by controls: 0 for no effect and ±100 for the full control effect
# Target sequence (O94925 whole entry, looked up): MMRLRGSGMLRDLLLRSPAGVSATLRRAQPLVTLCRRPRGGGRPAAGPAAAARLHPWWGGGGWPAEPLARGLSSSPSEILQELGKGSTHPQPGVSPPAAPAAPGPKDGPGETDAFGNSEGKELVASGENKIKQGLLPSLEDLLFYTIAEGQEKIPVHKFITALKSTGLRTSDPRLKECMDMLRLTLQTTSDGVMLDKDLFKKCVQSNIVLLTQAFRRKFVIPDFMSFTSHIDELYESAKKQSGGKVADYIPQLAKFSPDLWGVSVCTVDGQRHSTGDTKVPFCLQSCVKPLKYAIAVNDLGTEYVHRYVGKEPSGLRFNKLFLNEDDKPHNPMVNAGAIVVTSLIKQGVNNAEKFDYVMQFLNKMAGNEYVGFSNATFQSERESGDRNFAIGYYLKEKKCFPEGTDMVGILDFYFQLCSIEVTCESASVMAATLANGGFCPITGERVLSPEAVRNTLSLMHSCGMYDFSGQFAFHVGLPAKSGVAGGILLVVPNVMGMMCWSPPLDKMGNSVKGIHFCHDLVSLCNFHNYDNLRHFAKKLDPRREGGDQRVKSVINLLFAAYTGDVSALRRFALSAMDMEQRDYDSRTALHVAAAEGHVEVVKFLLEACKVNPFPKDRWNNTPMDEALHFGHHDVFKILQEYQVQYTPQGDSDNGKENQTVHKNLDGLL
#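 Enzyme dispensed in phosphate buffer (45 mM, pH 8.2, 0.02% Tween-20), compounds pinned in, then 1 mM L-glutamine solution and the glutamate oxidase–HRP–Amplex Red mix added; fluorescence read immediately and again after 30 min at room temperature.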
# * marks the source's active call; other numbers are inactive results; i = inactive; ? = inconclusive; . = no result given; ! = repeats disagree; [ ] = dose if it differs, or a comment. A selection: hits, their analogues and other compounds. The true share with any hit is near 0.7%. Unless noted, calls come from the whole dose curve; as a rule, active = well fitted curve in the direction sought with a large enough effect; inconclusive = small, poorly fitted or top-dose-only effect, or another doubt; inactive = no such curve, though single readings can be large; an effect the other way counts as inactive or inconclusive. Potency is the fitted concentration of half-maximal effect.
SMILES,PINK1 expr mod,Epigenetic derep,Vif-APOBEC3G blk,Vif-APOBEC3F blk,GLS inh
O=[N+]([O-])c1ccc(C2=Nc3cc(Cl)ccc3OC2)cc1,?,2.3%,-5.0%,25.1µM*,-0.9%
C[n+]1ccc(/C=C/c2ccc(C=S)cc2)c2ccccc21,44.7µM*,.,?,.,.
NC(=O)C1CCN(c2nc(C3CC3)nc3c2nnn3Cc2ccccc2Cl)CC1,11.2µM*,0.0%,-3.7%,0.3%,-5.7%
Cc1cc2c(cc1C)NC(CC(=O)NCc1ccccc1)C(=O)N2 (stereo not drawn),4.2%[38.3 µM],1.2%,3.3%,28.2µM*,-0.9%
Nc1c(C(=O)Nc2ccc(C(=O)O)cc2)sc2nc3c(cc12)CCCC3,1.5%,-0.7%,-1.3%,-1.8%,-1.6%
O=C(Cc1ccccc1)N/N=C/c1ccc(-c2ccc([N+](=O)[O-])cc2)o1,7.94µM*,?,7.94µM*,?,3.0%
CCC(=O)C(Cc1ccccc1)(Cc1ccccc1)CC(C)N(C)C (stereo not drawn),.,.,.,.,3.0%[72.5 µM]
CCC1CN(CCNC(=O)c2scc3c2OCCO3)Cc2cc(OC)ccc2O1 (stereo not drawn),0.5%,.,.,.,.
Cc1cccc(C)c1NC(=O)CN(C)C(=O)c1ccccc1SCC(=O)N1CCCC1,0.1%,.,-2.1%,-6.1%,0.7%
Cc1ccc(SC(=O)c2c([N+](=O)[O-])c(C)nn2C)cc1,4.3%,22.4µM*,-14.4%,-13.0%,0.0%
COc1ccc(-n2c(=O)c(-c3cccs3)nc3cnc(Nc4ccccc4)nc32)cc1,4.47µM*,.,.,.,.
CCC1CN(CCNC(=O)c2cccc(C(=O)OC)c2)Cc2cc(OC)ccc2O1 (stereo not drawn),-0.3%,.,.,.,.
CCCCN1C(=O)/C(=C/C=C2\SCCN2C)SC1=S,10.0%,17.8µM*,?,?,-14.3%
COc1cc(/C=C2/CCC/C(=C\c3cc(O)c(OC)c(Cl)c3)C2=O)cc(Cl)c1O,-0.2%,?,?,6.31µM*,-15.9%
COc1cccc(-c2cc(C(=O)Nc3cc(OC)c(OC)c(OC)c3)no2)c1,11.2µM*,2.2%,-5.9%,-4.4%,6.3%
NC(=O)c1cccc(-c2ccnc3c2CC(C(=O)NCc2ccco2)O3)c1 (stereo not drawn),10.8%,.,?,.,-1.5%
CC1CCN(S(=O)(=O)c2ccc(NC(=O)C3CCCCC3C(=O)O)cc2)CC1 (stereo not drawn),1.2%,.,4.5%,2.9%,11.2µM*
O=S(=O)(NCCNc1ncc(C(F)(F)F)cc1Cl)C(F)(F)F,39.8µM*,-2.1%,0.1%,1.8%,55.4%
CC1CCN(C(=O)C(C)Sc2nc(-c3ccccc3)cc(C(F)(F)F)n2)CC1 (stereo not drawn),1.0%,4.4%,20µM*!,-3.6%,7.5%
CO/N=C(\C(=O)N[C@@H]1C(=O)N2C(C(=O)[O-])=C(C[n+]3cccc4c3CCCC4)CS[C@H]12)c1csc(N)n1,.,.,.,.,6.31µM*
CC(C)Oc1ccc(-c2nc3c(C#N)c[nH]n3c2NC2CCCCC2)cc1,0.9%,-2.4%,1.2%,2.5%,?
CCCCCCC(=O)O[C@@H]1CC[C@H]2[C@@H]3CCc4cc(O)ccc4[C@H]3CC[C@]12C,.,.,.,.,-3.5%
Cc1ccc2nc(/C(C#N)=C\c3cc(O)ccc3[N+](=O)[O-])[nH]c2c1,4.0%,-1.2%,?,-14.0%,8.0%
COc1ccc2c(c1)N(C)/C(=C/c1cccc[n+]1C)S2,5.01µM*,.,12.6µM*,?,0.7%
COc1c(N2C[C@@H]3CCCN[C@H]3C2)c(F)cc2c(=O)c(C(=O)O)cn(C3CC3)c12,.,1.1%,.,.,-1.3%
SMILES,PINK1 expr mod,Epigenetic derep,Vif-APOBEC3G blk,Vif-APOBEC3F blk,GLS inh
CCOc1ccc(-c2nc3c(C#N)c[nH]n3c2NC2CCCC2)cc1,1.4%,-3.3%,-11.5%,5.8%,14.1µM*
CC1=CC(C)(C)Nc2ccc(OC(=O)c3ccco3)cc21,.,?,11.2µM*,?,?
CC(O)(COc1ccccc1)c1ccc2c(c1)CN(Cc1cccn1-c1ccccn1)CCO2 (stereo not drawn),0.0%,.,.,.,.
O=[N+]([O-])c1cc([N+](=O)[O-])c2oc(-c3ccccc3)c(Br)c2c1O,35.5µM*,.,-27.6%,-14.6%,-7.6%
CCC1(C2CCN(C(=O)c3ccc4ccccc4c3)CC2)NC(=O)N(CCc2scnc2C)C1=O (stereo not drawn),0.9%,.,.,.,.
Cc1cc(/C=C2\SC(=S)NC2=O)c(C)n1-c1ccc(O)cc1,0.7%,6.4%,-14.9%,?,14.1%
Cc1ccc(SCC(=O)Nc2cc([N+](=O)[O-])ccc2O)cc1,15.8µM*,1.4%,-4.6%,6.7%,10.0%
COc1cccc(/C=C(\C#N)c2nc3ccc(C)cc3[nH]2)c1,9.7%,?,?,?,-2.4%
O=C(NCc1nnc2n1CCN(Cc1cc3c(cc1Cl)OCO3)CC2)c1cccc(F)c1,-0.5%,.,.,.,.
Cc1cnc(C)c(-c2cccc3c2OC(CNC(=O)/C=C/c2ccncc2)C3)n1 (stereo not drawn),-0.4%,.,.,.,.
CCCCNC(=O)c1sc2ncnc(NCC3CCCO3)c2c1C (stereo not drawn),-0.3%,.,.,.,.
CCN(CC)c1ccc(/C=C(/C#N)c2nc3ccc(C)cc3[nH]2)c(OC(C)C)c1,?,5.01µM*,?,-1.9%,10.9%
O=C1/C(=C/c2ccc(O)c(O)c2)Oc2cc(O)ccc21,3.5%,1.0%,?,?,8.91µM*
Cc1cc(C)cc(NC(=O)C2CC23CCN(Cc2ccc4ncccc4c2)CC3)c1 (stereo not drawn),-0.1%,.,.,.,.
Fc1ccc(CNc2nc(-c3ccc(Cl)cc3)cc(C(F)(F)F)n2)cc1,39.8µM*,-0.1%,-3.9%,?,-8.1%
COc1ccccc1C1CN(CC(=O)NCC2OCCc3ccccc32)Cc2ccccc2O1 (stereo not drawn),-0.4%,.,.,.,.
Cc1cc(CNC(=O)CCN2Cc3cc(Cl)ccc3OC(C)C2)nn1C (stereo not drawn),0.1%,.,.,.,.
COc1ccc2[nH]cc(/C=C/c3cc[n+](C)cc3)c2c1,?,.,11.2µM*,12.6µM*,5.0%
Cc1cnc(SCc2ccccn2)nc1C1CCCN(C(=O)c2noc3c2CCCC3)C1 (stereo not drawn),-0.2%,.,.,.,.
Oc1ccc(Cl)cc1C=Nc1ccccc1Br,-1.9%,-3.2%,1.1%,1.3%,-1.2%
CO/N=C(\C(=O)N[C@@H]1C(=O)N2C(C(=O)O)=C(CSc3nc(=O)c(O)nn3C)CSC12)c1csc(N)n1 (stereo partly drawn),.,-0.1%,.,.,.
COc1ccccc1N1N=C(c2ccc([N+](=O)[O-])cc2)CC1c1ccccc1 (stereo not drawn),9.9%,.,2.51µM*,-952.8%,-10.9%
COc1cc(=O)n2c(c1C(=O)NCc1nonc1C)CCN(C(=O)c1cccc(C)c1C)CC2,-0.2%,.,.,.,.
Cc1ncc2c(c1CNC(=O)c1ccccc1F)CCN(C(=O)c1ccc3c(c1)OCCO3)C2,4.9%,.,.,.,.

# High-throughput results deposited in PubChem BioAssay by National Center for Advancing Translational Sciences (NCATS).
